Bioassay records (PubChem BioAssay)
Compounds with a hit are over-represented: about 18% of the library has one in this group of screens.
VDR inh: vitamin D3 receptor (human) inhibition; P11473; VDR-SRC2-3 peptide fluorescence polarization, 2 h; Potency, µM, actives largely listed as inhibitors; 0.93% of 400,000 active
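Inhibition of the VDR/SRC2-3 peptide interaction is quantified by fluorescence polarization. Compounds (23 nl, pintool) incubate with the reagents for 2 hours at ambient room temperature.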
TDP1 cell noCPT: qHTS for Inhibitors of human tyrosyl-DNA phosphodiesterase 1 (TDP1): qHTS in cells in absence of CPT; DT40 Tdp1-/- hTDP1 cells, no CPT, ATP luminescence, 48 h; 15% of 420,000 active; Potency, µM (series often up to 46.2 µM), most hits filed as inhibitors; further: nearly all actives have a fitted effect of over 55% in size
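No-CPT arm: Tdp1-/-;hTDP1 DT40 cells (400/well) plus compounds, incubated ≥48 hr at 37 °C. Readout CellTiter-Glo luminescence.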
TDP1 cell CPT: DT40-hTDP1 cell growth loss with CPT; chicken DT40 Tdp1-/-;hTDP1 cells + 20 nM CPT, ATP luminescence, 48 h; Potency, µM (highest dose often 46.2 µM), most hits filed as inhibitors; 12% of 420,000 active; AID 686979; further: nearly all actives have a fitted effect of over 55% in size
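Chicken DT40 Tdp1-/- cells stably complemented with human TDP1 were seeded at 400 cells/well in medium containing 20 nM camptothecin, exposed to pin-transferred compounds, and grown at 37 °C for at least 48 hr. Viability was read as ATP luminescence.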
PLK1 PBD inh: inhibitors of human PLK1 polo-box domain binding; 2.8% of 360,000 active; P53350; Plk1 PBD binding of FITC phosphopeptide, fluorescence polarization; Potency, µM, actives largely listed as inhibitors; further: series mostly up to about 57 µM; nearly all actives have a fitted effect of over 65% in size
TDP1 inh: blocks human tyrosyl-DNA phosphodiesterase 1; recombinant TDP1, AlphaScreen DNA substrate cleavage; Potency, µM (doses to about 130 µM), most hits filed as inhibitors; 0.28% of 350,000 active; further: nearly all actives have a fitted effect of over 40% in size
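Tdp1 1 nM final; 15 min RT w/ cpd; substrate 15 nM, 5 min; beads 10 ug/ml, 10 min; AlphaScreen read. Neg ctrl: no enzyme.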
KAT2A inh: blocks human GCN5L2 histone acetyltransferase. Q92830. GCN5L2 HAT assay, ThioGlo1 CoA-SH fluorescence. Potency, µM (titrated, usually from 58.9 µM), hits mostly inhibitors. 0.21% of 390,000 active. AID 504327
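ThioGlo1-coupled HAT assay: 20nM GCN5L2, 70uM acetyl-CoA, 75uM H3(1-25) peptide, pH 7.5. Fluorescence read at 340/540nm at start and after 20 min at room temperature.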
Large screens that a line does not name were inactive. The call rests on the fitted dose curve; in most records, active means well fitted curve in the direction sought with a large enough effect; inconclusive means small, poorly fitted or top-dose-only effect, or another doubt; inactive means no such curve, though single readings can be large; an effect the other way counts as inactive or inconclusive.

CC(=O)c1ccc(N2CCN(C(=O)c3cn(Cc4ccccc4)nc3-c3cccnc3)CC2)c(F)c1	TDP1 cell noCPT 23.1µM, TDP1 cell CPT inconclusive
Cc1cc(C(C)(C)C)cc(CN2CCN(S(=O)(=O)c3cccs3)CC2)c1O	TDP1 cell noCPT 0.184µM (no result: VDR inh, TDP1 inh, KAT2A inh)
Cc1ccc(CN(C(=O)c2ccc(C(C)(C)C)cc2)c2ccccn2)o1	TDP1 cell noCPT inconclusive, TDP1 cell CPT inconclusive (no result: PLK1 PBD inh)
COC(=O)c1ccc2nc(-c3ccc(OC)c(OC)c3)c(Cc3ccc(OC)cc3C)n2c1	TDP1 cell noCPT 26µM, TDP1 cell CPT inconclusive (no result: VDR inh, TDP1 inh, KAT2A inh)
CCN(CC(=O)Nc1ccc2c(c1)OCCO2)C(=O)c1ccc(C)c(S(=O)(=O)N2CCOCC2)c1	none (no result: TDP1 inh)
Cc1ccc2c(c1)c1c(n2CC(O)CNC2CCCCC2)CCCC1 (stereo not given)	TDP1 cell noCPT 15µM, TDP1 cell CPT 23µM
O=C(O)CN1C(=O)/C(=C\c2cc([N+](=O)[O-])ccc2OCc2ccccc2Cl)SC1=S	VDR inh inconclusive, PLK1 PBD inh 27µM, KAT2A inh inconclusive
COc1ccc(-n2cc(C(=O)N(CCN(C)C)Cc3ccccc3)c3ccccc3c2=O)cc1	TDP1 cell noCPT inconclusive (no result: PLK1 PBD inh)
COc1cccc(-c2ccc(CN3C(C(C)C)C(=O)N(Cc4cn(CCC5OCCO5)nn4)CCS3(=O)=O)cc2)c1OC (stereo not given)	TDP1 cell noCPT inconclusive, TDP1 cell CPT 21µM (no result: VDR inh, TDP1 inh, KAT2A inh)
CC(C)(C)Cc1c(-c2ccc(Br)cc2)nc2ccc(Cl)cn12	TDP1 cell noCPT inconclusive, TDP1 cell CPT 21µM (no result: VDR inh, TDP1 inh, KAT2A inh)
CCOC(=O)c1cccc(NC(=O)c2ccc3c(Cl)c4c(nc3c2)CCC4)c1	TDP1 cell noCPT 29µM, TDP1 cell CPT inconclusive (no result: PLK1 PBD inh)
COc1ccc(F)cc1S(=O)(=O)NCC(c1ccco1)S(=O)(=O)c1cccs1 (stereo not given)	TDP1 cell noCPT inconclusive, TDP1 cell CPT inconclusive (no result: PLK1 PBD inh)
C[C@H](CO)N1C[C@H](C)[C@@H](CN(C)C(=O)CN2CCOCC2)Oc2ncc(-c3cncnc3)cc2C1=O	TDP1 cell noCPT inconclusive (no result: VDR inh, TDP1 inh, KAT2A inh)
COc1cc(/C=C2/SC(=O)NC2=O)ccc1OCc1ccccc1	TDP1 cell noCPT inconclusive, PLK1 PBD inh inconclusive (no result: TDP1 inh)
COc1ccc2c(CC(=O)OCC(=O)N3CCc4ccccc43)coc2c1	VDR inh inconclusive, TDP1 cell noCPT 18.4µM, TDP1 cell CPT inconclusive, PLK1 PBD inh 26.7µM
CCCCCCC=C1CCC(CN2CCCC2)C1=O (stereo not given)	TDP1 cell noCPT 4.11µM, TDP1 cell CPT 2.91µM, PLK1 PBD inh 3.36µM (no result: VDR inh, TDP1 inh, KAT2A inh)
O=C(N/N=C/C=C/c1ccco1)C(O)c1ccccc1 (stereo not given)	VDR inh inconclusive (no result: TDP1 inh, KAT2A inh)
CC1(C)CN(Cc2ccccc2)C(=O)[C@H]1CC(=O)Nc1ccc(Br)cc1	TDP1 cell noCPT 13µM, TDP1 cell CPT inconclusive (no result: VDR inh, TDP1 inh, KAT2A inh)
O=S(O)CO	none (no result: PLK1 PBD inh)
Cc1cc(C)n2c(NC3CCCCC3)c(-c3ccc(F)cc3)nc2n1	TDP1 cell noCPT inconclusive, TDP1 cell CPT inconclusive (no result: VDR inh, TDP1 inh, KAT2A inh)
Cc1ccc(S(=O)(=O)N2CCN(Cc3ccccc3)CC2)s1	none
CCn1cc(C(=S)N2CCC(C(N)=O)CC2)c2ccccc21	TDP1 cell noCPT inconclusive, TDP1 cell CPT inconclusive
CCOc1ccc(N2CC(C(=O)OCC(=O)c3ccc(OC)cc3)CC2=O)cc1 (stereo not given)	VDR inh inconclusive, TDP1 cell noCPT inconclusive, TDP1 cell CPT inconclusive, PLK1 PBD inh 30µM (no result: TDP1 inh)
O=C(CN1CCN(C(=O)CN2C(=O)NC3(CCCC3)C2=O)CC1)Nc1cccc(F)c1	none
CCOc1ccc(CCN2C(=O)C(=O)N([C@@H](Cc3ccccc3)CN3CCC[C@H]3CN3C(=O)C(=O)NC[C@@H]3Cc3ccccc3)C[C@@H]2Cc2ccccc2)cc1	TDP1 cell noCPT 23.1µM, TDP1 cell CPT inconclusive (no result: VDR inh, TDP1 inh, KAT2A inh)
c1ccc(-c2csc3nnc(SCc4ccc5c(c4)OCO5)n23)cc1	VDR inh 79µM, TDP1 cell noCPT inconclusive, TDP1 cell CPT inconclusive, PLK1 PBD inh 21µM
O=C(C1CCN(S(=O)(=O)c2cccnc2)CC1)N1CCN(c2ccc(Cl)cc2)CC1	TDP1 cell noCPT 3.7µM, TDP1 cell CPT 5.2µM (no result: TDP1 inh)
O=C(O)c1cccc2c1C(=O)c1ccc(-c3ccc(Cl)c(C(F)(F)F)c3)cc1S2(=O)=O	PLK1 PBD inh inconclusive
